# TEAD-YAP block – TEAD-YAP interaction inhibition. HEK-TIYL cells, TEAD-Gal4/YAP UAS-luciferase luminescence. inhibition, % at 9.12 µM. 640,000 compounds, 1.4% hits. AID 1259422; in the data active = inhibition above about 32%
# MITF primary – inhibitors of human MITF | AID 1259374 | O75030 | 650,000 compounds, 0.91% hits | inhibition, % at 2.6 µM | AlphaScreen MITF homodimerization, bead proximity signal; in the data active = inhibition above about 50%
# FBW7 act – human FBW7 E3 ligase activation, primary screen; normalized activity (activation), % at 26.1 µM; Q969H0; 650,000 compounds, 0.13% hits; AlphaScreen FBW7–phospho-cyclin E peptide binding, activator screen; in the data active = normalized activity above about 1.9%;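 note: purified mutant Fbw7 with reduced substrate affinity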
# GPR151 ag – activators of human GPR151. AID 1508602. 650,000 compounds, 1% hits. Q8TDV0. PathHunter beta-arrestin GPR151 cells, luminescence. activation, % at 11.2 µM; in the data active = activation above about 4.9%
# Target sequence (Q8TDV0 whole entry, looked up): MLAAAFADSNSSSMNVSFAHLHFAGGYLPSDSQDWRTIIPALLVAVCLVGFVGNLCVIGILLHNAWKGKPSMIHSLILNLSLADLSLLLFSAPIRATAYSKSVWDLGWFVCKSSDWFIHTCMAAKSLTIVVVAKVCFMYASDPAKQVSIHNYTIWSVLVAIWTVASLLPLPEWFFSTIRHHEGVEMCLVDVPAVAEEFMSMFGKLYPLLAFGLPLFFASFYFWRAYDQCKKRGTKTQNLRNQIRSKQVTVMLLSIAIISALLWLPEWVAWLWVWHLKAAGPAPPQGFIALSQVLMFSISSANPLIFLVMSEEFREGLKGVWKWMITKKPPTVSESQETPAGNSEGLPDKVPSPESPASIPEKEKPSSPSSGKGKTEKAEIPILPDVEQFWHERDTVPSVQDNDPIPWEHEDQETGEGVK
# A number is an active result; – = inactive; · = not tested or not shown. The list is not random: actives were taken first. Their share in the collection is about 3.4%.
SMILES,TEAD-YAP block,MITF primary,FBW7 act,GPR151 ag
Nc1ccc(C(=O)Nc2ccc3nc(NC(=O)C4CCCCC4)sc3c2)cc1,40.0,–,–,–
Cc1ccc(C(=O)[C@@H]2[C@@H](c3ccccc3F)C(C#N)(C#N)[C@H]3C=Cc4ccccc4N23)cc1,–,–,–,–
CCOC(=O)C1CCCCN1Cc1ccc(OC)c(C)c1OC (stereo unspecified),–,–,–,–
CCOC(=O)c1c(NC(=O)c2ccccc2)sc2c1CC(C)(C)NC2(C)C,–,–,–,–
O=C(CCl)N(C1CCCC1)C1CCS(=O)(=O)C1 (stereo unspecified),64.7,–,–,–
CCOc1cc(/C=C(/C#N)C(=O)Nc2ccc(O)cc2)cc(Br)c1O,55.8,–,–,–
O=C(N/N=C\c1c(O)ccc2ccccc12)c1ccccc1O,81,–,–,–
O=C(Nc1ccc(Cl)cc1Cl)c1cc(Br)ccc1Cl,–,–,–,–
COc1cc(/C=C2\C(=O)ON=C2C)cc(Cl)c1OC(C)C,–,75,–,–
CCCSCCCNC(=O)C1CCN(c2nnc(-n3c(C)ccc3C)s2)CC1,–,–,–,–
COc1cccc(C(=O)N2CCN(Cc3cc(OC)ccc3OC)CC2)c1,–,–,–,–
O=S(=O)(NCCCNC1CCCCC1)c1ccc2ccccc2c1,–,–,–,–
O=C(Nc1ccccc1)N1CCC2(CC1)NCCc1c2[nH]c2ccc(Cl)cc12,46,–,–,–
COCc1cc(CN2CCCC2)c(O)c2ncccc12,81,100,–,–
CC(=O)Nc1ccc(S(=O)(=O)N2c3ccc(F)cc3CCC2C)cc1 (stereo unspecified),46,–,–,–
COC(=O)c1cn[nH]c1NC(=S)Nc1ccc(C)cc1C,79.9,–,–,–
COc1ccc(CCNc2nc(Nc3ccncn3)nc3c2ncn3-c2ccccc2)cc1,–,–,–,–
CC(C)(C)c1ccc(C(=O)N(Cc2ccccc2F)C2CCS(=O)(=O)C2)cc1 (stereo unspecified),–,–,–,–
Cn1cnnc1Sc1ccc(C(=O)NNC(=O)c2ccc(F)cc2)cc1[N+](=O)[O-],–,–,–,–
CC1=NN(c2ccccc2)C(=O)/C1=C/c1ccc(Cl)cc1,–,–,–,–
CCc1ccc(CNC(=O)Cc2ccc(NC(=O)C3=C(C)OCCS3)cc2)cc1,35.3,–,–,–
CNC(=O)/C(C#N)=C/c1c(Oc2ccccc2F)nc2ccccn2c1=O,–,–,–,–
Cc1sc2nc(C3CCCN(C(=O)C(C)(C)C)C3)[nH]c(=O)c2c1C (stereo unspecified),92,–,–,–
Nc1ncnc(N2CCCC2)c1[N+](=O)[O-],33.2,–,–,–
O=C(Nc1ccccn1)C1(c2cccs2)CCOCC1,–,–,–,–
SMILES,TEAD-YAP block,MITF primary,FBW7 act,GPR151 ag
CCCc1ccc(-c2ccc(C(=O)Oc3ccccc3F)cc2)nc1,55,–,–,–
Cc1cnc(NCc2ccc3c(c2)OCO3)nc1Nc1ccc(N2CCOCC2)cc1,42,–,–,–
O=C(NC1CCCCC1)N1CCC(c2nc3c(nnn3Cc3ccccc3)c(=O)[nH]2)CC1,44.3,–,–,–
CC(=O)NC(C(=O)NC(Cc1ccccc1)C(N)=O)C(C)C (stereo unspecified),–,–,2.0,–
CC[n+]1c(/C=C2\Sc3ccccc3N2CCO)ccc2cc(OC)ccc21,69.7,–,–,–
COc1ccc(CC(=O)Nc2ccccc2NC(C)=O)cc1,–,–,–,–
CCS(=O)(=O)c1ncc(Cl)c(C(=O)Nc2cccc(C(F)(F)F)c2)n1,34,–,–,–
O=C(Nc1nc2ccc3ccccc3c2s1)C1CC1,–,–,–,–
COc1nc(NCCCN2CCCC2=O)nc(-c2ccc(C(=O)N3CCN(C)CC3)cc2)n1,–,–,–,–
CCCCn1cc(S(=O)(=O)c2ccc(OC)cc2)c(=O)c2ccccc21,–,–,–,–
N#CC1=C(N)C(C#N)(C#N)C(c2ccccc2)C2CCCC=C12 (stereo unspecified),–,–,1.9,–
CCCCC[C@@](C)(O)/C=C/[C@@H]1[C@@H](C/C=C\CCCC(=O)OC)[C@@H](O)C[C@H]1O,·,–,·,–
Cc1ccc(-c2c[n+]3ccccc3n2-c2ccccc2)cc1,80,–,–,–
COc1cccc(C2=CC(c3ccc(OC(F)F)cc3)n3nnnc3N2)c1 (stereo unspecified),–,–,–,–
O=C(NC1c2ccccc2-c2ccccc21)c1ccccc1,–,–,–,–
OCC1CCCN1c1nc(Nc2ccc3c(c2)OCO3)c2ncn(-c3ccsc3)c2n1 (stereo unspecified),34,–,–,–
COc1cc(/C=C2/C=C(c3ccc(C)cc3)OC2=O)ccc1C,32,–,–,–
COc1ccc(C(=O)CSc2nc3scc(-c4ccccc4)c3c(=O)n2-c2ccccc2)cc1OC,–,–,1.9,–
O=Cc1ccccc1Nc1cc(NC(=O)Cc2ccc3c(c2)OCO3)ncc1Cl,57,–,–,–
Cc1cccc2c(NCc3ccccc3F)nc(CNS(=O)(=O)c3ccsc3)nc12,–,–,–,–
COc1ccc(C(C)=O)cc1CSc1nc(NCCc2ccccc2)c2ccccc2n1,–,–,–,–
COc1cc2nc(-c3cccc(N)c3)nc(Nc3ccc(Oc4ccccc4)cc3)c2cc1OC,36,–,–,–
COc1ccc(NCC(=O)n2c(C)c(C)c3ccccc32)cc1,52,–,–,–
CCOc1cccc(C2CC(c3cccc(OC)c3)=NC(C(C)C)N2)c1O (stereo unspecified),36,–,–,–
COC(=O)c1cccc2c1NC(c1ccc(C(=O)O)cc1)C1CC=CC21 (stereo unspecified),–,68,–,–
SMILES,TEAD-YAP block,MITF primary,FBW7 act,GPR151 ag
CCOc1ccc(NC(=O)CCC(=O)NNC(=O)c2ccccc2OC)cc1,–,–,–,–
Cc1nccn1CCCNC(=O)CC1C(=O)NCCN1Cc1ccc(F)cc1 (stereo unspecified),–,–,–,–
Cc1ccc(Oc2nc3ccccn3c(=O)c2/C=C(\C#N)C(=O)N2CCOCC2)c(C)c1,34,–,–,–
Nc1c(N2CCCC2)cc(O)c2c1C(=O)c1ccccc1C2=O,–,77,–,–
O=C(Nc1ccc2c(c1)OCCO2)c1ccc(N2CC3CC(C2)c2cccc(=O)n2C3)c(NC(=O)c2cccnc2)c1 (stereo unspecified),–,–,–,–
COc1ccc(OC)c(NC(=O)COc2ccc(Br)cc2Br)c1,–,–,–,–
Cc1cccc(-n2ncc3c(Nc4cccc5ccccc45)ncnc32)c1,32.5,–,–,–
CC(=O)C/C(C)=N/NC(=O)C(C)Oc1ccc(Cl)cc1C (stereo unspecified),–,–,–,–
COc1ccc(/C=C2/C(=O)NC(=O)N(Cc3ccco3)C2=O)cc1C,–,59,–,–
